Experimental data taken from PubChem BioAssay AID504942 (Broad Institute, 2011).
Measured potencies and affinities stand elsewhere. Active and inactive are the calls of the source. The rule behind the calls is not given here.

assay: toxicity to human HeLa cells – cell-based, 48 h, plate reader, cherry-picks, cytotoxicity control, dose response (AID 504942); settings: series mostly up to 38 µM; activity change, negative = toxicity: at the top concentration

Compound | activity change, negative = toxicity
O=[N+]([O-])c1ccc(N2CCCCC2)cc1 | -11% (inactive)
O=CNC1(c2ccccc2)CCCCC1 | 4.94% (inactive)
O=C(NC1CCSC1)c1cccc(Cl)c1 (stereo not given) | 0.981% (inactive)
CCOC(=O)CC(C#N)c1cn(C)c2ccccc12 (stereo not given) | 2.88% (inactive)
O=C(NC1CCCC1)c1cc(Cl)ccc1[N+](=O)[O-] | -0.51% (inactive)
O=[N+]([O-])c1ccc(N2CCCCC2)nc1 | 7.32% (inactive)
COc1ccc(CNCc2cccc(Cl)c2)cc1 | 1.45% (inactive)
Cc1ccc2scc(CN3CCCC3)c2c1 | -6.04% (inactive)
N#Cc1cc(-c2ccccc2)cnc1Cl | 10.2% (inactive)
Clc1cccc(CNCCCSc2ncccn2)c1 | -19.5% (inactive)
CCOC(=O)c1cnc(-c2ccccc2)nc1N | -7.36% (inactive)
C=CCOC(=O)c1ccc(-n2cnc(C)n2)nc1 | 1.26% (inactive)
O=C(c1cccc([N+](=O)[O-])c1)N1CC2C3C=CC(C3)C2C1 (stereo not given) | 8.14% (inactive)
O=C1C2C(C(=O)N1Cc1ccco1)C1C=CC2C12CC2 (stereo not given) | 8.3% (inactive)
COC(=O)c1cc(-c2ccc(Br)cc2)on1 | -2.78% (inactive)
COC(=O)c1ccc(OC(=O)c2cccs2)cc1 | -6.4% (inactive)
Cc1cc(C)nc(N(C#N)Cc2cccc([N+](=O)[O-])c2)n1 | 2.83% (inactive)
Cc1ccc(S(=O)(=O)NCCC(C)C)cc1[N+](=O)[O-] | -2.78% (inactive)
N#CC(c1ccc(Cl)cc1)c1cccc(Cl)n1 (stereo not given) | 6.54% (inactive)
CO/N=C/c1cn(-c2ccc(Cl)cc2)nn1 | 0.942% (inactive)
N#Cc1cc([N+](=O)[O-])ccc1N1CCCC1 | 0.911% (inactive)
COC(=O)c1ccc(NC(=S)N2CCCC2)cc1 | -4.47% (inactive)
Cc1cc(C)nc(N(C#N)Cc2ccccc2)n1 | 1.81% (inactive)
COC(=O)c1cc(-c2ccc(OC)cc2)on1 | -7.79% (inactive)
COc1ccc(N2CCN(C(=O)c3ccc(Br)o3)CC2)cc1 | 7.9% (inactive)
CCOc1ccc(CNC2CCCc3ccccc32)cc1 (stereo not given) | -2.04% (inactive)
Cc1ccc(C)c(S(=O)(=O)NC2CCSC2=O)c1 (stereo not given) | 3.01% (inactive)
C#CCSc1ncc(-c2ccccc2)cn1 | -1.75% (inactive)
N#CC(c1ccc(Cl)nn1)c1c(F)cccc1Cl (stereo not given) | 5.99% (inactive)
Cn1cccc1C(C#N)c1ccccc1C#N (stereo not given) | 5.17% (inactive)
